# Inconclusive results are not listed. Where a structure was tested more than once in an assay, its records may differ in their call. Calls of active or inactive are those of the source. How the source made its calls, unless noted: active means hit-call score of the fitted dose curve at least 0.9, where 1 is the maximum; inconclusive means response in the unintended direction; inactive means score below 0.9.
# Experiments:
# [1] = biological target: Retinoic acid receptor alpha (Homo sapiens) (UniProt P10276); test: NVS_NR_hRARa_Agonist: NovaScreen (NVS) Nuclear Receptor Binding Assay for human Retinoic Acid Alpha Receptor Agonism (RAR) (AID 2283361)
# Sequence of Retinoic acid receptor alpha (Homo sapiens) (P10276 whole entry, looked up): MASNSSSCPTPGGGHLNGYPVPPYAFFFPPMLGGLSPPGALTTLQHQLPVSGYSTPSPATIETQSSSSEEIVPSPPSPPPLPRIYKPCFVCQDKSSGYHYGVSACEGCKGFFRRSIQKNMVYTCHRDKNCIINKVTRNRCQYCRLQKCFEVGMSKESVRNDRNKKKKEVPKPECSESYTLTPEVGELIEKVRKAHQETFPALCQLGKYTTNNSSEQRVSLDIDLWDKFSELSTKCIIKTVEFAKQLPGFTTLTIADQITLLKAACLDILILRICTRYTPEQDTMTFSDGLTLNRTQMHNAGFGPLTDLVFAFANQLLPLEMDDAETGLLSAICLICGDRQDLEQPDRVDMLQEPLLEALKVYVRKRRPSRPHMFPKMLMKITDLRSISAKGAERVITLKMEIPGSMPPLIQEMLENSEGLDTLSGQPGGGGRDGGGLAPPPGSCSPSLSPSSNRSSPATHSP
# Method in brief: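 Readout is time-resolved fluorescence resonance energy transfer after a 2 h exposure of cell-free extracted receptor protein. Initial testing used 25 uM in duplicate, with concentration-response follow-up for active chemicals.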
# [2] = biological target: mouse Peroxisome Proliferator-activated Receptor gamma (PPARg), Pparg (gene 19016) (UniProt P37238); test: ATG_mPPARg_XSP2: Attagene TRANS-FACTORIAL Multi-Species (XSP2) HepG2 Assay for mouse Peroxisome Proliferator-activated Receptor gamma (PPARg) (AID 2283830);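 further: hits are gains in reporter mRNA above DMSO so AC50 marks activation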
# Sequence of mouse Peroxisome Proliferator-activated Receptor gamma (PPARg), Pparg (gene 19016) (P37238 whole entry, looked up, the tested form may be a part): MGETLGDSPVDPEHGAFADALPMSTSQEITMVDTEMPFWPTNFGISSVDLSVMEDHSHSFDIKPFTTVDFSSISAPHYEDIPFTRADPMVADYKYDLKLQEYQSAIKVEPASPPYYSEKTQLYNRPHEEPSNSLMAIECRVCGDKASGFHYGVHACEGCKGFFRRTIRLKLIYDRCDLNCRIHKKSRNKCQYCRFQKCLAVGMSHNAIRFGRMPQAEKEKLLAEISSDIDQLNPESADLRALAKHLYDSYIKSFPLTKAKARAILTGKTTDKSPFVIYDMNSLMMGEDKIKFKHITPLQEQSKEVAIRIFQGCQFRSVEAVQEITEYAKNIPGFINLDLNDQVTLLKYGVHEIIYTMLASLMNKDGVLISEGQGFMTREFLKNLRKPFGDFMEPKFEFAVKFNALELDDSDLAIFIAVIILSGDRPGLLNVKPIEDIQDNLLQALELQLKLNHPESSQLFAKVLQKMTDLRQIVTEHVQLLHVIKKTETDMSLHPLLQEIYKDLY
# Method in brief: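 HepG2 cells transiently transfected with GAL4-UAS reporter units for chimeric NR-Gal4 proteins including mouse PPARg, exposed 24 h; medium contained 3 nM 6-alpha-fluorotestosterone and 1.5 nM norgestrel. Reporter mRNA quantified by RT-PCR, HpaI digestion and capillary electrophoresis, vs DMSO.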
# [3] = biological target: zebrafish Thyroid Hormone Receptor alpha (TRa), thraa (gene 30670) (UniProt Q98867); test: ATG_zfTRa_XSP2: Attagene TRANS-FACTORIAL Multi-Species (XSP1) HepG2 Assay for zebrafish Thyroid Hormone Receptor alpha (TRa) (AID 2283832);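 further: actives raise zebrafish TRa-Gal4 reporter transcript above DMSO baseline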
# Sequence of zebrafish Thyroid Hormone Receptor alpha (TRa), thraa (gene 30670) (Q98867 whole entry, looked up, the tested form may be a part): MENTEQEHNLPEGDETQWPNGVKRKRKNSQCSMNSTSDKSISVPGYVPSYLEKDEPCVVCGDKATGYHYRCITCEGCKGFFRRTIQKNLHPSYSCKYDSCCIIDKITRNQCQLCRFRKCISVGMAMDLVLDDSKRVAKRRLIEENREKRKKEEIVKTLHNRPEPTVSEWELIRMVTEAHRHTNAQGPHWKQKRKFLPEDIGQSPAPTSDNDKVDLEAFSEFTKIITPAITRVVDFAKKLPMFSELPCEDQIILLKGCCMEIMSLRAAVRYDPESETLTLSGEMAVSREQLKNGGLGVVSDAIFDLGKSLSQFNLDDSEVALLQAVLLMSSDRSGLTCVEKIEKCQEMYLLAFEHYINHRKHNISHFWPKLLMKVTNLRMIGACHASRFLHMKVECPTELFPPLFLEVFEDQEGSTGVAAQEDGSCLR
# Method in brief: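 Chimeric receptor-Gal4 activity was assessed in transfected human liver HepG2 cells 24 h after dosing, using reporter transcript levels detected by RT-PCR and capillary electrophoresis. DMSO served as baseline.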
# DIO3 (gene 1735) = test: CCTE_GLTED_hDIO3: CCTE's human Deiodinase 3 (DIO3) Inhibition Assay, Great Lakes Toxicology and Ecology Division (GLTED) Lab (AID 2284055);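 further: potency is for inhibition seen as loss of released iodide signal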
# Method in brief: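 Enzyme activity is tracked as iodide release from substrate by recombinant human DIO3 over 3 h with chemical present. A second Sandell-Kolthoff step converts iodide to an absorbance signal, fitted relative to DMSO.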
# [4] = biological target: Cytochrome P450 2C19 (Homo sapiens) (UniProt P33261); test: NVS_ADME_hCYP2C19: NovaScreen (NVS) CYP450-related Enzyme Activity (ADME) Assay for human CYP2C19 (AID 2283113);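 further: potency for inhibition seen as loss of fluorescent signal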
# Method in brief: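 Compounds first screened in duplicate at 10 uM, then confirmed in concentration series. Insect-cell-expressed human CYP2C19 turned over a fluorogenic substrate, and fluorescence was read after 1 h. Inhibition taken as signal loss relative to acetonitrile.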
# [5] = CEETOX_H295R_11DCORT_noMTC: CeeTox H295R High-throughput Steroidogenesis Assay for 11-Deoxycortisol (11DCORT), maximum tolerated concentration (MTC) filtered results only (AID 2283911; active means hit-call score of the fitted dose curve at least 0.9, where 1 is the maximum; inactive means score below 0.9); settings: actives raise or lower the signal
# Method in brief: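 Values carry no filtering for maximum tolerated concentration: medium from forskolin-primed (10 uM, 48 h) H295R cells after 48 h chemical exposure (0.1% DMSO) was MTBE-extracted, and 11-deoxycortisol quantified by reverse-phase HPLC-MS/MS. Fitting was bidirectional against DMSO.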
# [6] = CEETOX_H295R_OHPREG_noMTC: CeeTox H295R High-throughput Steroidogenesis Assay for OH-Pregnenolone (OHPREG), maximum tolerated concentration (MTC) filtered results only (AID 2283912; active means hit-call score of the fitted dose curve at least 0.9, where 1 is the maximum; inactive means score below 0.9); settings: actives raise or lower the signal
# Method in brief: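 Steroidogenesis in H295R cells (OECD 456, modified): after 48 h forskolin priming and 48 h chemical treatment, secreted 17alpha-hydroxypregnenolone is measured by HPLC-MS/MS. Activity is fitted in both directions against DMSO; concentrations are not filtered by MTT-based MTC.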
# [7] = CEETOX_H295R_OHPROG_noMTC: CeeTox H295R High-throughput Steroidogenesis Assay for OH-Progesterone (OHPROG), maximum tolerated concentration (MTC) filtered results only (AID 2283914; active means hit-call score of the fitted dose curve at least 0.9, where 1 is the maximum; inactive means score below 0.9); settings: actives raise or lower the signal
# Method in brief: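 Forskolin 10 uM, 48 h prestim → test cmpd in DMSO (0.1% final), 48 h → medium MTBE extraction → LC-MS/MS quant of 17alpha-OH-progesterone. Bidirectional fit vs DMSO; no MTT-based MTC filtering.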
# [8] = CEETOX_H295R_CORTISOL_noMTC: CeeTox H295R High-throughput Steroidogenesis Assay for Cortisol, maximum tolerated concentration (MTC) filtered results only (AID 2283916; active means hit-call score of the fitted dose curve at least 0.9, where 1 is the maximum; inactive means score below 0.9); settings: actives raise or lower the signal
# Method in brief: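 Cortisol secretion measured by LC-MS/MS after 48 h chemical treatment (final 0.1% DMSO) of forskolin-primed (10 uM, 48 h) H295R cells; gain or loss fitted relative to DMSO, without maximum-tolerated-concentration filtering.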
# [9] = CEETOX_H295R_CORTIC_noMTC: CeeTox H295R High-throughput Steroidogenesis Assay for Corticosterone (CORTIC), maximum tolerated concentration (MTC) filtered results only (AID 2283917; active means hit-call score of the fitted dose curve at least 0.9, where 1 is the maximum; inactive means score below 0.9); settings: actives raise or lower the signal
# Method in brief: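 Following OECD 456 with minor changes, H295R cultures received 10 uM forskolin for 48 h, then test chemical at 0.1% DMSO for 48 h. Media steroids were extracted and measured by LC-MS/MS.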
# [10] = CEETOX_H295R_DOC_noMTC: CeeTox H295R High-throughput Steroidogenesis Assay for DOC, maximum tolerated concentration (MTC) filtered results only (AID 2283918; active means hit-call score of the fitted dose curve at least 0.9, where 1 is the maximum; inactive means score below 0.9); settings: actives raise or lower the signal
# Method in brief: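 11-Deoxycorticosterone secreted by human adrenal H295R cells quantified by HPLC-MS/MS after 48 h chemical exposure (0.1% DMSO), following 48 h 10 uM forskolin prestimulation. Concentrations not filtered by MTT-derived MTC; bidirectional fitting.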
# [11] = CEETOX_H295R_PROG_noMTC: CeeTox H295R High-throughput Steroidogenesis Assay for Progesterone (PROG), maximum tolerated concentration (MTC) filtered results only (AID 2283920; active means hit-call score of the fitted dose curve at least 0.9, where 1 is the maximum; inactive means score below 0.9); settings: actives raise or lower the signal
# Method in brief: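 H295R cells; forskolin 10 uM x 48 h prestim; test cpd 48 h, 0.1% DMSO final; media progesterone via LC-MS/MS; bidirectional fit vs DMSO; no MTT-based MTC filter applied.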
# [12] = biological target: Androgen Receptor/SRC-1 Co-activator, AR (gene 367) (UniProt P10275); test: OT_AR_ARSRC1_0960: Odyssey Thera (OT) 16-hour HEK293T Protein-Complementation Assay for Androgen Receptor/SRC-1 Co-activator (AID 2283353);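 further: actives raise the signal above DMSO so potency reflects increased AR and SRC-1 complex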
# Sequence of Androgen Receptor/SRC-1 Co-activator, AR (gene 367) (P10275 whole entry, looked up, the tested form may be a part): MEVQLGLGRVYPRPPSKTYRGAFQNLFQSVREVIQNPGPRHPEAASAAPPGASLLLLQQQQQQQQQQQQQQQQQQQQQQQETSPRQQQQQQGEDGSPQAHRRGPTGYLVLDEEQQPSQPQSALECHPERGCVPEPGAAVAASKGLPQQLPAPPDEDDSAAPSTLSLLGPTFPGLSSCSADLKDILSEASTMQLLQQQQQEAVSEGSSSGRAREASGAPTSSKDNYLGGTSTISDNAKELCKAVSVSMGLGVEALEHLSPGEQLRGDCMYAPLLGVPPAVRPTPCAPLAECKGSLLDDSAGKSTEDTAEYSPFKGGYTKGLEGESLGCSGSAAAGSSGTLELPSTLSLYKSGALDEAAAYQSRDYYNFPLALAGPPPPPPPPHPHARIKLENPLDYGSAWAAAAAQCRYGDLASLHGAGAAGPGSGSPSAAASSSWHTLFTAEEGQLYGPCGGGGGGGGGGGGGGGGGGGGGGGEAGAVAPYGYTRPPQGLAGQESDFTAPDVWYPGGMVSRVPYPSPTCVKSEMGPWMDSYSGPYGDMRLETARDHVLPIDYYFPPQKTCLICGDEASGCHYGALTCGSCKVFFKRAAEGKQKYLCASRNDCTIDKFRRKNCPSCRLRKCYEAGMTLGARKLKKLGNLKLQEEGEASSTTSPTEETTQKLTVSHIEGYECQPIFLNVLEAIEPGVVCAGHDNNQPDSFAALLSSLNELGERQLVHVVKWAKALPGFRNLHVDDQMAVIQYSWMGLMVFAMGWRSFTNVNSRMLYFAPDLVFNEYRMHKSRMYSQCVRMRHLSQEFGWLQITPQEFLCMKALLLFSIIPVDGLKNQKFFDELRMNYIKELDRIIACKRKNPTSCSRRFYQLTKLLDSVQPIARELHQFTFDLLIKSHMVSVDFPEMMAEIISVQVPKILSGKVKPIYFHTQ
# Method in brief: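 Interaction of AR with SRC-1 was followed by YFP fragment complementation in HEK293T cells after 16 h of dosing. Gain of nuclear-over-cytoplasmic 488 nm fluorescence against DMSO controls defined activity.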
# [13] = biological target: Androgen Receptor/SRC-1 Co-activator, AR (gene 367) (UniProt P10275); test: OT_AR_ARSRC1_0480: Odyssey Thera (OT) 8-hour HEK293T Protein-Complementation Assay for Androgen Receptor/SRC-1 Co-activator (AID 2283354);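 further: hits raise the complementation signal above DMSO so AC50 marks enhancers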
# Method in brief: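 Measures AR/SRC-1 binding by Venus YFP fragment complementation in HEK293T stable lines at 8 h post-dose. Imaging quantifies the 488nm nucleus/cytoplasm ratio in ≥400 cells; DMSO defines baseline.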
# [14] = biological target: Agonist Androgen Response Element (ARE), AR (gene 367) (UniProt P10275); test: OT_AR_ARELUC_AG_1440: Odyssey Thera (OT) 24-hour CHO-K1 Luciferase Assay for Agonist Androgen Response Element (ARE) (AID 2283379)
# Sequence of Agonist Androgen Response Element (ARE), AR (gene 367) (P10275 whole entry, looked up): as the sequence (P10275 whole entry, looked up, the tested form may be a part) above
# Method in brief: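 Agonist mode, 24 h exposure in CHO-K1 ARE-luciferase cells; values reflect luminescence induction over vehicle.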
# [15] = STM_H9_OrnCyssISnorm_ratio: Stemina devTOX quickPredict H9 human embryonic stem cell (hESC)-based Assay for Ornithine (ORN):Cystine (CYSS) Ratio (AID 2283714)
# Method in brief: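 Steps: H9 hESCs in pluripotent state dosed 72h, medium plus compound renewed every 24h; conditioned medium from the final 24h deproteinized in 40% acetonitrile; ORN and CYSS quantified by UPLC-HRMS with C13 spike-ins; ratio relative to vehicle.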
# [16] = STM_H9_NormalizedViability: Cytotoxicity Assessment at 120 hours in the Stemina devTOX quickPredict H9 human embryonic stem cell (hESC)-based Assay (AID 2283784)
# Method in brief: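 Chemicals are tested blinded on H9 human embryonic stem cells in the pluripotent state, with medium exchanged daily. After background correction, fluorescence from CellTiter-Fluor is scaled against 0.1% DMSO wells, and decreases are scored.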
# [17] = read-out: Interferon-inducible T-cell alpha chemoattractant (ITAC), CXCL11 (gene 6373); test: BSK_hDFCGF_ITAC: BioMAP Diversity Plus: hDFCGF Assay for Interferon-inducible T-cell alpha chemoattractant (ITAC) Biomarker Activity (AID 2284251; active means hit-call score of the fitted dose curve at least 0.9, where 1 is the maximum; inactive means score below 0.9); settings: primary human foreskin fibroblasts
# Method in brief: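 Fibroblasts (human foreskin, primary) are treated with chemical, cultured 24 h, then assayed for I-TAC by ELISA. Overt toxicity is checked in parallel cultures by sulforhodamine B staining of total protein at the same time point.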
# [18] = read-out: Matrix Metallopeptidase 9 (MMP9), MMP9 (gene 4318); test: BSK_BE3C_MMP9: BioMAP Diversity Plus: BE3C Assay for Matrix Metallopeptidase 9 (MMP9) Biomarker Activity (AID 2284283; active means hit-call score of the fitted dose curve at least 0.9, where 1 is the maximum; inactive means score below 0.9); settings: primary human bronchial epithelial cells
# Method in brief: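 MMP9 is measured by ELISA after a 24 h compound exposure of primary human bronchial epithelial cultures. Parallel SRB staining gives overt cytotoxicity. Values fitted in the positive direction against DMSO.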
# [19] = biological target: Estrogen receptor (Homo sapiens) (UniProt P03372); test: NVS_NR_hER: NovaScreen (NVS) Nuclear Receptor Binding Assay for human Estrogen Receptor (ER) (AID 2283348)
# Sequence of Estrogen receptor (Homo sapiens) (P03372 whole entry, looked up): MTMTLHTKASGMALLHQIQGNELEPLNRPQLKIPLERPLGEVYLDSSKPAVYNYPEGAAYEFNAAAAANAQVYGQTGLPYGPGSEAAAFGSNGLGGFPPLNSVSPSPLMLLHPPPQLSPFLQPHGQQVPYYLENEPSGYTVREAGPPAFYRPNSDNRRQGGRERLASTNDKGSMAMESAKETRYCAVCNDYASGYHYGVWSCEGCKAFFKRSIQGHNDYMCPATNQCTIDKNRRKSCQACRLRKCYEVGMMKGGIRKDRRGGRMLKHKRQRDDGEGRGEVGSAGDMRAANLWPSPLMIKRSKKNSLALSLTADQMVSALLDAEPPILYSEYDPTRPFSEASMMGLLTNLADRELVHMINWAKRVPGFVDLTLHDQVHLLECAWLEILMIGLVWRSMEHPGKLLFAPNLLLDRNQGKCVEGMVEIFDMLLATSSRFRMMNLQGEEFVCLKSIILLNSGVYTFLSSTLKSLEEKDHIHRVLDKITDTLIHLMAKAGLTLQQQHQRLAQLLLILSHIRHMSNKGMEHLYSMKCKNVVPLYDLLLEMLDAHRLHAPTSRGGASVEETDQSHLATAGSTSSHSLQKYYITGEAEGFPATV
# Method in brief: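 Scintillation signal from bound radioligand was measured 18 hours after chemical addition to cell-free MCF7 protein extracts, with DMSO as baseline. Activity was scored as signal loss; compounds ran first at 25 uM in duplicate.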
structure (smiles),measurement,setting,value
Cc1cc(O)cc(C)c1Cl,outcome,[1],inactive
same,AC50,[2],72.9 µM (active)
same,outcome,[2],inactive
same,AC50,[3],100 µM (active)
same,outcome,[3],inactive
COC(=O)[C@]1(C)CCC[C@@]2(C)[C@H]1CC=C1C=C(C(C)C)CC[C@@H]12,AC50,DIO3 (gene 1735),36 µM (active)
Sc1nc2ccccc2s1,AC50,[4],5 µM (active)
same,outcome,[5],inactive
same,outcome,[6],inactive
same,outcome,[7],inactive
same,outcome,[8],inactive
same,outcome,[9],inactive
same,outcome,[10],inactive
same,outcome,[11],inactive
same,AC50,DIO3 (gene 1735),61.3 µM (active)
O=C(c1ccccc1)c1ccccc1O,outcome,[12],inactive
same,outcome,[13],inactive
same,outcome,[14],inactive
Cc1cc2nc3c(=O)[nH]c(=O)nc-3n(C[C@H](O)[C@H](O)[C@H](O)CO)c2cc1C,AC50,[1],6.52 µM (active)
Cc1cc(C)c(S(=O)(=O)O)cc1N=Nc1cc(S(=O)(=O)O)c2ccccc2c1O,outcome,[12],inactive
same,outcome,[13],inactive
same,outcome,[14],inactive
CC[N+](CC)(CC(=O)Nc1c(C)cccc1C)Cc1ccccc1 (tested in a mixture with another compound),outcome,[15],inactive
same,outcome,[16],inactive
same,outcome,[17],inactive
same,outcome,[18],inactive
O=C(O)c1ccccc1C(=O)O,outcome,[5],inactive
same,outcome,[6],inactive
same,outcome,[7],inactive
same,outcome,[8],inactive
same,outcome,[9],inactive
same,outcome,[10],inactive
same,outcome,[11],inactive
CN(C)c1ccc(C(c2ccccc2)c2ccc(N(C)C)cc2)cc1,AC50,[4],0.356 µM (active)
c1cc(N(CC2CO2)CC2CO2)ccc1Cc1ccc(N(CC2CO2)CC2CO2)cc1 (stereo not given),outcome,[19],inactive
Oc1ccc(Oc2ccccc2)cc1,AC50,[19],6.92 µM (active)
CN(C)Cc1cc(C(C)(C)C)c(O)c(C(C)(C)C)c1,outcome,[15],inactive
same,outcome,[16],inactive
same,AC50,[17],20 µM (active)
same,outcome,[17],inactive
same,AC50,[18],10.7 µM (active)
same,outcome,[18],inactive
O=[N+]([O-])c1ccc(ON=Cc2cc(Br)c(O)c(Br)c2)c([N+](=O)[O-])c1,outcome,[19],inactive
CCCCCC[C@@H](O)C/C=C\CCCCCCCC(=O)O,AC50,[15],30.9 µM (active)
same,outcome,[16],inactive

# — PubChem BioAssay (EPA / NIEHS)
